# GLP1R inv ag: acts as inverse agonist at human GLP-1 receptor; P43220; HEK293 GLP-1R CRE-luciferase, luminescence, 24 h; GLP-1R form is constitutively active; Potency, µM (titrated, usually from 38.3 µM), for the others: top-dose activity change, negative = inhibition, hits mostly inhibitors; hit rate 1.6% among 410,000; AID 624417; also: % is scaled to controls: 0 for no effect and ±100 for the full control effect; nearly all actives have a fitted effect of over 55% in size
# Target sequence (P43220 whole entry, looked up): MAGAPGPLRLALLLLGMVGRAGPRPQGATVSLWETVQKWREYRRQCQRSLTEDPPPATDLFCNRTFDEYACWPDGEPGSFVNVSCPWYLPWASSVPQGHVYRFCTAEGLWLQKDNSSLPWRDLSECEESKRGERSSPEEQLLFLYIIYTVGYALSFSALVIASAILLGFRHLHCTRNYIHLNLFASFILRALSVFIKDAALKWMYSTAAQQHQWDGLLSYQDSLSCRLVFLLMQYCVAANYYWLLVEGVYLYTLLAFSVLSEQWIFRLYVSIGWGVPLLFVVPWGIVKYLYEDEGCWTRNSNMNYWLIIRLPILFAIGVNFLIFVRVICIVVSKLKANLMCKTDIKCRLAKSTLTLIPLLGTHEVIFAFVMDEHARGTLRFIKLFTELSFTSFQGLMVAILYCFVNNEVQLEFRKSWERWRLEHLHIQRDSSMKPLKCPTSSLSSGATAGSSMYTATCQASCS
#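 Readout was luciferase luminescence, measured 12 min after detection reagent at room temperature. Beforehand, GLP-1R reporter HEK293 cells had sat 12 h, then received compounds for 24 hr at 37 deg C.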
# GLP1R cytotox: cytotoxicity in counter-screen for GLP-1R inverse agonists; HEK293 cAMP-luciferase reporter cells, luminescence, 24 h; Potency, µM (titrated, usually from 38.3 µM), inactives show top-dose activity change, negative = inhibition, most hits filed as inhibitors; hit rate 0.13% among 410,000;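 also: loss of luciferase light is scored as toxicity; % is scaled to controls: 0 for no effect and ±100 for the full control effect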
#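 1536-well qHTS counterscreen of the MLSMR; 200 cells/uL, 12 h pre-incubation, 23 nL cpd, 24 h at 37 deg C 5% CO2, luciferase detection reagent, 12 min RT, luminescence. Inhibition = undesired.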
# GLP-1R agonist: activates the human GLP-1 receptor; HEK293 GLP-1R CRE-luciferase, luminescence, 4-6 h; cells express a hypersensitive GLP-1R form; Potency, µM (doses to about 45.6 µM), for the others: at the highest dose activation, most hits filed as activators; hit rate 0.007% among 380,000; AID 624172; also: % of control where 0% means no effect
# Gal4-VP16 FLuc: counter-screen for ROR gamma inhibitors: Gal4-VP16 reporter; Drosophila S2 Gal4-VP16 UAS-luciferase, luminescence, 20 h; Potency, µM (doses to about 53.6 µM), inactives show top-dose activity, negative = inhibition, usual class: inhibitors; hit rate 3.5% among 310,000; AID 2546;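 also: Gal4-VP16 expression switched on by copper sulfate through the metallothionein promoter; % is scaled to controls: 0 for no effect and ±100 for the full control effect; nearly all actives have a fitted effect of over 50% in size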
# RORgamma inh: blocks mouse ROR gamma transcriptional activity. hit rate 5.4% among 310,000. Drosophila S2 Gal4-RORgamma UAS-luciferase reporter, 20 h. Potency, µM (series often up to 53.6 µM), for the others: at the top dose activity change, negative = inhibition, usual class: inhibitors; also: % is scaled to controls: 0 for no effect and ±100 for the full control effect; nearly all actives have a fitted effect of over 60% in size
#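 Luminescence from a UAS-regulated Photinus luciferase reporter in stably transfected Drosophila Schneider cells is measured; decreased signal marks ROR gamma inhibition. Fusion expression is induced by 700 uM copper sulfate for 20 hr.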
# An asterisk follows results filed as active; ? = inconclusive; · = no result shown; [ ] = remark or other dose. The list is not random: actives were taken first. Their share in the collection is about 5.9%. Calls follow the shape of the dose curve; as a rule, active = well fitted curve in the direction sought with a large enough effect; inconclusive = small, poorly fitted or top-dose-only effect, or another doubt; inactive = no such curve, though single readings can be large; an effect the other way counts as inactive or inconclusive. Potency is read from the fitted curve at half-maximal effect.
SMILES,GLP1R inv ag,GLP1R cytotox,GLP-1R agonist,Gal4-VP16 FLuc,RORgamma inh
Cc1ccc(Nc2cc(C)nc(-c3ccccc3O)n2)cc1,?,1.6%,3.4%,13.8%,?
COCCn1c(=O)cnc2cnc(N3CCNCC3)nc21,·,·,·,-0.1%,-21.0%
CCC(=O)Oc1cc(C(C)(C)C)cc2cc(-c3nc(-c4ccc(OC)cc4OC)no3)c(=O)oc12,-4.3%,2.1%,·,·,·
COc1ccc(CCN(Cc2ccccn2)C(=S)Nc2cccc(C)c2)cc1OC,-4.3%[7.66 µM],0.4%[7.66 µM],-1.8%,-1.5%,10µM*
NNc1ncnc2c1cnn2-c1ccccc1,10µM*,?,13.3%,?,11.2µM*
COc1ccc(-c2csc(NC(=O)c3ccccc3NS(=O)(=O)c3ccc(F)c(F)c3)n2)cc1,?,?,0.5%,3.98µM*,5.62µM*
CCNc1nc(NCC)nc(-n2nc(C)cc2C)n1,5.0%,-11.7%,-0.8%,2.24µM*,0.708µM*
Cc1nnc(NC(=O)c2nc(SCc3ccccc3F)ncc2Cl)s1,20.0%,1.5%,·,·,·
Cc1cccc(/C=N/n2c(-c3ccccn3)n[nH]c2=S)c1,·,·,·,17.8µM*,?
COc1ccc(OC)c(CCNc2ncnc3onc(C)c23)c1,-4.8%,1.6%,·,·,·
S=C(Nc1ccccc1)N1CCOCCOCCN(C(=S)Nc2ccccc2)CCOCCOCC1,-34.5%,-26.9%,0.7%,-23.8%,17.8µM*
CN1CCN(CCCNC(=O)CCCOc2cc(=O)n(C)c3ccccc23)CC1,0.0%,-9.5%,1.0%,-5.6%,-12.9%
O=C(/C=C/Nc1ccc(F)c(F)c1)c1ccc(Br)cc1,8.0%,1.7%,0.4%,-6.2%,10.2%
Cc1cccc(NC(=S)NC(=O)CC2CC(C)(C)OC2=O)c1 (stereo unspecified),9.2%,1.4%,10.6%,-18.4%,11.2µM*
CO/N=C/NC(=O)N1OC[C@@H]2COc3ccc4ccccc4c3[C@@H]21,-8.4%,36.0%,-2.1%,2.4%,13.5%
COc1ccccc1CNC(=O)c1cc2cc3ccc(Cl)cc3nc2o1,11.5%,-3.6%,-0.5%,·,·
S=C(Nc1ccc2c(c1)OCO2)N1CCN(Cc2ccco2)CC1,-5.6%,2.8%,-8.2%,11.2µM*,11.2µM*
CC(C)(C)c1ccc(/C=C/C(=O)c2ccc(NC3=NCCCS3)cc2)cc1,?,-2.7%,4.9%,5.62µM*,?
COc1cccc(OC)c1C(=O)NC(=S)Nc1ccc2c(c1)OCCO2,-20.1%,0.3%,14.8%,-15.3%,12.6µM*
OC(c1ccccc1)(c1ccccc1)C1CCN(C(=S)NC2CCCC2)CC1,?,9.0%,6.4%,18.3%[10 µM],20µM*
COc1ccc(CCNc2ncnc3c2c(-c2ccccc2)cn3-c2ccc(Cl)cc2)cc1OC,-2.9%,-1.9%,·,·,·
Cc1cc(-c2cc(C(=O)NCc3ccccc3)on2)nc(S(C)(=O)=O)n1,42.9%,8.9%,-4.9%,?,5.01µM*
O=C(/C(=C(\O)c1ccccc1)c1ncc[nH]1)c1ccccc1,-5.4%,-5.2%,2.4%,?,12.6µM*
COc1cccc(CN(C)CC(=O)Nc2cccc(C(F)(F)F)c2)c1OC,-20.2%,15.5%,18.0%,5.0%,12.3%
Cc1cc(C)c2nc(C(F)(F)F)nc(N3CC(C)OC(C)C3)c2c1 (stereo unspecified),-16.7%,0.2%,-0.1%,17.9%,5.4%
SMILES,GLP1R inv ag,GLP1R cytotox,GLP-1R agonist,Gal4-VP16 FLuc,RORgamma inh
COc1ccc(-c2cn[nH]c2-c2ccc(OC)cc2O)cc1,10µM*,?,-2.2%,20µM*,?
Cc1ccc(Cl)cc1N,·,·,·,1.3%,-0.3%
COc1ccccc1NC(=S)NC(=O)c1c(-c2ccccc2Cl)noc1C,3.98µM*,-3.6%,5.8%,15.8µM*,2.51µM*
Cc1ccc(Cn2ccn(Cc3ccccc3F)c(=O)c2=O)cc1,-10.2%,6.4%,·,·,·
Cc1cccc(NC(=O)N2CCN(C(=O)c3nsc4ccccc34)CC2)c1C,-1.2%,9.0%,·,·,·
ClC1(Cl)CC1Cn1c(C2CC2)nc2ccccc21 (stereo unspecified),-8.9%,1.4%,-0.3%,7.4%,14.3%
Cc1nc(-c2ccc(C(F)(F)F)cc2)sc1C(=O)NN,-12.4%,-9.7%,10.3%,3.55µM*,4.47µM*
